In ChEMBL document CHEMBL3988442, “University of Dundee, Small-Polar-MMV Screening Library” (2021):
For some of these results: Potency and affinity values are given separately.

Tests used:
Set-up in all cases: scale not given: direction of the effect not stated beside the values
[1] = molecular target: Protein translocase subunit SecA (Escherichia coli (strain K12)) (UniProt P10408); experiment: Assay to Identify E. coli SecA ATPase Inhibitors; assay type: functional; details: 30 µM
[2] = molecular target: T1, Ubiquitin-activating enzyme e1, putative (Leishmania donovani (strain BPK282A1)) (UniProt E9BSI1); experiment: Leishmania donovani Ubiquitin Activating Enzyme (LdE1); assay type: functional; details: 30 µM
T1 sequence (whole entry): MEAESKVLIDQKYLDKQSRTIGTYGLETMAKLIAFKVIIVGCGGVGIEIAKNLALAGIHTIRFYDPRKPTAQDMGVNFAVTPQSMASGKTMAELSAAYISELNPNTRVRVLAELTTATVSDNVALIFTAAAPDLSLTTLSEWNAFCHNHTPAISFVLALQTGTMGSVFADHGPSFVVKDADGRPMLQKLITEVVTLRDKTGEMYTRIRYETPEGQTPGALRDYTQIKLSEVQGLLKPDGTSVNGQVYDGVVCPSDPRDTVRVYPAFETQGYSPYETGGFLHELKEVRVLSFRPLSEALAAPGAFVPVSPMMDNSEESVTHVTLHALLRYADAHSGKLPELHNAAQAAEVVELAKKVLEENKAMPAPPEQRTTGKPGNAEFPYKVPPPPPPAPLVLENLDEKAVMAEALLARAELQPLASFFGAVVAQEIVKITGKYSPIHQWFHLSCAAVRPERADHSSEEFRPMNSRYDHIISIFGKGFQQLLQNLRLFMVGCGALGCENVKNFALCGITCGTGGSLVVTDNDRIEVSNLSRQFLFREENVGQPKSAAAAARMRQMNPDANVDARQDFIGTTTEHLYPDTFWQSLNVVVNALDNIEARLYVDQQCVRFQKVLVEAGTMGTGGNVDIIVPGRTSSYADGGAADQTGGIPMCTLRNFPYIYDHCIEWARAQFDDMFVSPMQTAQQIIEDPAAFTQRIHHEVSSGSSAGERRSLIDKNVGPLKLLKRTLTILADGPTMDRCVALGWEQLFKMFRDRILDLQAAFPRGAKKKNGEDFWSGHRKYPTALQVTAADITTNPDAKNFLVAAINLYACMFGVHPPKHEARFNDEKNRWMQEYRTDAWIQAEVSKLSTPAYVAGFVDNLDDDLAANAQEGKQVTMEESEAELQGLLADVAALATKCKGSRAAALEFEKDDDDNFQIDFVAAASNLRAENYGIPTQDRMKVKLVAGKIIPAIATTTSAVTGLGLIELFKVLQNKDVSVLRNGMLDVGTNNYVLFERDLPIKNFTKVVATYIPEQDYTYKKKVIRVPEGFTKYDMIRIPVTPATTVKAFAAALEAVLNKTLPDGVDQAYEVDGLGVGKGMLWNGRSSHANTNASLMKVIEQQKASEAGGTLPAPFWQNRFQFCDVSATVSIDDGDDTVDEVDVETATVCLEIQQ

[3] = molecular target: AMP-activated protein kinase, AMPK (Homo sapiens) (UniProt P54646+O43741+P54619+Q9UGJ0+Q9Y478+Q13131+Q9UGI9); experiment: AMP-dependent Kinase enzyme assay. An in vitro enzyme assay that detects ADP turnover that is directly proportional to AMPK activity. This uses naive AMPK that is activated during the assay with MK-8722; assay type: functional; details: 30 µM
[4] = molecular target: Sialic acid-binding Ig-like lectin 9 (Homo sapiens) (UniProt Q9Y336); experiment: Hs-Siglec9 ALPHAscreen SOP 20170721; details: 10 µM
Sequence of Sialic acid-binding Ig-like lectin 9 (Homo sapiens) (Q9Y336 whole entry): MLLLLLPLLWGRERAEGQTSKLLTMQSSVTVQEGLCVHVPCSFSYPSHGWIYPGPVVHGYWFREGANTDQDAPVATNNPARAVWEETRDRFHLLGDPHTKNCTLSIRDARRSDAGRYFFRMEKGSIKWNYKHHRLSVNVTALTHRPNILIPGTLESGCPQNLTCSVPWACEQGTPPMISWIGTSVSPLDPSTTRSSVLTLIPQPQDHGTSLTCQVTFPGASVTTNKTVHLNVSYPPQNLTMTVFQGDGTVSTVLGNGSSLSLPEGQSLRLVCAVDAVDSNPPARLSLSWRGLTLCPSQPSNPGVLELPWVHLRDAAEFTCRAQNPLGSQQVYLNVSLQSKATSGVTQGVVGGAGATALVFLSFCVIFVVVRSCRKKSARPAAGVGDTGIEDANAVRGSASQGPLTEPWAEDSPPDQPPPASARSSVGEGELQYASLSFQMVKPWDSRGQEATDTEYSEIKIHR

Trypanosoma cruzi = experiment: Trypanosoma cruzi phosphomannomutase and mannose-1-phosphate guanylyltransferase assay; assay type: functional; details: 10 µM
[5] = molecular target: T2, Arginase-2, mitochondrial (Homo sapiens) (UniProt P78540); experiment: in vitro enzyme assay to detect the production of urea directly proportional to the activity of Arginase II; assay type: functional; details: 33.3 µM; further: in the data most compounds retested in dose-response had high values
T2 sequence (whole entry): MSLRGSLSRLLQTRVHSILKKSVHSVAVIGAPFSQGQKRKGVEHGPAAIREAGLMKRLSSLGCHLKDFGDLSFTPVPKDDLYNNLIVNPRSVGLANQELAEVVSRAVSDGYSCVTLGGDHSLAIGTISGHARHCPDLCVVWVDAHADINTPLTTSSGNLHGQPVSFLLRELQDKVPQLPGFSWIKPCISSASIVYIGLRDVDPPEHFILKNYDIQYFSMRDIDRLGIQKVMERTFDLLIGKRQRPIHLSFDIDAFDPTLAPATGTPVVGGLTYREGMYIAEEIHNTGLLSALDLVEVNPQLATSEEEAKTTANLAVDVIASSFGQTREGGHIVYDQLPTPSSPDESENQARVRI

[6] = molecular target: T3, Proteasome subunit beta (Trypanosoma cruzi) (UniProt O96673); experiment: Trypanosoma cruzi proteasome chymotrypsin-like activity (TcProtChymo) assay.; further: in the data most compounds retested in dose-response had high values; assay type: functional; details: 9.37 µM
T3 sequence (whole entry): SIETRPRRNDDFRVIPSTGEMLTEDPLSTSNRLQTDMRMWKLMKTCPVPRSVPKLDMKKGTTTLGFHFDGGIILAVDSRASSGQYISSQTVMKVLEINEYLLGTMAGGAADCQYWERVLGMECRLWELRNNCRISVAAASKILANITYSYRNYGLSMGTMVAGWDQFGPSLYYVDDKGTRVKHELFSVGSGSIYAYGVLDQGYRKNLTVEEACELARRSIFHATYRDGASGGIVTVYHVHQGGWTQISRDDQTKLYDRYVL

Homo sapiens = species: Homo sapiens; experiment: To identify inhibition of the IFN signalling (Jak-Stat) pathway via expression of an eGFP reporter gene under the control of an IFN-stimulated response element (ISRE) containing MxA promoter.; assay type: functional; details: 30 µM
[7] = molecular target: T4, Tyrosyl-tRNA synthetase, putative (Trypanosoma cruzi (strain CL Brener)) (UniProt Q4DSP6); experiment: Trypanosoma cruzi tyrosyl tRNA synthetase (TcYRS) _High Tyrosine SOP; assay type: functional; details: 30 µM; further: in the data most compounds retested in dose-response had high values
T4 sequence (whole entry): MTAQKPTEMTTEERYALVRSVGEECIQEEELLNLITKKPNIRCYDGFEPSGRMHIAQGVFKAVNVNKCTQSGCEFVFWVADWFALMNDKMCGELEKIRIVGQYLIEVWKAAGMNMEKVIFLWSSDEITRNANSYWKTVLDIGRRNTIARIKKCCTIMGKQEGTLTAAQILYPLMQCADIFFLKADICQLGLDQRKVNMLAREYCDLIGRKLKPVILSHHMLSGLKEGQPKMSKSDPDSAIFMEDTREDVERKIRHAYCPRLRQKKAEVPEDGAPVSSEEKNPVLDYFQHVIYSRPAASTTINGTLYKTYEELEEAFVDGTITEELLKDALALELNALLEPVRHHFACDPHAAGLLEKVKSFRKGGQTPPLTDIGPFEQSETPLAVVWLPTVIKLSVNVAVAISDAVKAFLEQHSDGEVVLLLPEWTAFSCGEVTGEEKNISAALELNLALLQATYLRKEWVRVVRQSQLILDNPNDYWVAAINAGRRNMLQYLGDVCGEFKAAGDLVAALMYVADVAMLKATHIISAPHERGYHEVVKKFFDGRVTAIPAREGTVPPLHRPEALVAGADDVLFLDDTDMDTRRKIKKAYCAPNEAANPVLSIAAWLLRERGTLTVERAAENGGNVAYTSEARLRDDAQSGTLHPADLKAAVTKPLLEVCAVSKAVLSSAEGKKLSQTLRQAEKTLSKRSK

[8] = molecular target: T4, Tyrosyl-tRNA synthetase, putative (Trypanosoma cruzi (strain CL Brener)); experiment: Trypanosoma cruzi tyrosyl tRNA synthetase (TcYRS) SOP; assay type: functional; details: 30 µM
[9] = molecular target: Chromo domain-containing protein 1 (Saccharomyces cerevisiae (strain ATCC 204508 / S288c) (Baker's yeast)) (UniProt P32657); experiment: ScCHD-1 Enzyme Inhibition Assay; assay type: functional; details: 30 µM; further: in the data most compounds retested in dose-response had high values
Sequence of Chromo domain-containing protein 1 (Saccharomyces cerevisiae (strain ATCC 204508 / S288c) (Baker's yeast)) (P32657 whole entry, the tested form may be a part): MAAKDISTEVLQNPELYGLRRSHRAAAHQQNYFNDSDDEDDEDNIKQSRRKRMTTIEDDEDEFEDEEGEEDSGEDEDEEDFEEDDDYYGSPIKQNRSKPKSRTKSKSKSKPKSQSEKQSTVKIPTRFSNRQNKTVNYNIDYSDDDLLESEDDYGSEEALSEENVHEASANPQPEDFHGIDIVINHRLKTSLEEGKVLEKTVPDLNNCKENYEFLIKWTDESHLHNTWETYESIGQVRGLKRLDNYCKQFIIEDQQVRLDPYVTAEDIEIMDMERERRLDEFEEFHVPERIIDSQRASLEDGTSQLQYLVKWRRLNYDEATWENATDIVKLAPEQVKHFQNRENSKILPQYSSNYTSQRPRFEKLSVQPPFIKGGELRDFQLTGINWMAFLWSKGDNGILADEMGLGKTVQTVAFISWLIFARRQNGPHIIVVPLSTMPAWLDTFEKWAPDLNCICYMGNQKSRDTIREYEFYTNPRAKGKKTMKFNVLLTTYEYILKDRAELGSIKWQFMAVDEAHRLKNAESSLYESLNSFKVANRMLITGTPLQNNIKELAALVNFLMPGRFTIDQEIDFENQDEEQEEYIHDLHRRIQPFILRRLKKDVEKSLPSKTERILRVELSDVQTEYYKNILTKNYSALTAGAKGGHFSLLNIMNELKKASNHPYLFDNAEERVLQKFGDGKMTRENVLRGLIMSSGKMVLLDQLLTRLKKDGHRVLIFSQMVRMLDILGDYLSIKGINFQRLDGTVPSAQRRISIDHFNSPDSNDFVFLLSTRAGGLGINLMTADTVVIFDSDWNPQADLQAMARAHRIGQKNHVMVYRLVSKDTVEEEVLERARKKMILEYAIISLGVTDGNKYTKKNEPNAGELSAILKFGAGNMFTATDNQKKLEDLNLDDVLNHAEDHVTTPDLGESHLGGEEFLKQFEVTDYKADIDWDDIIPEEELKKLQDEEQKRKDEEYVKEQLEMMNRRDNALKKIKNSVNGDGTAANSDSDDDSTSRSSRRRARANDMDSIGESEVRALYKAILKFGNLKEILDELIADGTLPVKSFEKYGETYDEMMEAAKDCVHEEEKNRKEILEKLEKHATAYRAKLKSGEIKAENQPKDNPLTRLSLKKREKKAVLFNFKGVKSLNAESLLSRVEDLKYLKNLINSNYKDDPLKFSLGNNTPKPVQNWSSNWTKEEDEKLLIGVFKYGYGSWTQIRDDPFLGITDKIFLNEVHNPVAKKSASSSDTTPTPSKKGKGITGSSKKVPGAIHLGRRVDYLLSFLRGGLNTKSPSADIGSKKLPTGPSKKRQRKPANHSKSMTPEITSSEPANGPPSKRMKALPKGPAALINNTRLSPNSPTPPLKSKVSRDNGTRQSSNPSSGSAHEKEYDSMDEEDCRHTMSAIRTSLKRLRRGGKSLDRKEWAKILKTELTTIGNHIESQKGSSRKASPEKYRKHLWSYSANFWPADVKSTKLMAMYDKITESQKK

Sequence of Protein translocase subunit SecA (Escherichia coli (strain K12)) (P10408 whole entry): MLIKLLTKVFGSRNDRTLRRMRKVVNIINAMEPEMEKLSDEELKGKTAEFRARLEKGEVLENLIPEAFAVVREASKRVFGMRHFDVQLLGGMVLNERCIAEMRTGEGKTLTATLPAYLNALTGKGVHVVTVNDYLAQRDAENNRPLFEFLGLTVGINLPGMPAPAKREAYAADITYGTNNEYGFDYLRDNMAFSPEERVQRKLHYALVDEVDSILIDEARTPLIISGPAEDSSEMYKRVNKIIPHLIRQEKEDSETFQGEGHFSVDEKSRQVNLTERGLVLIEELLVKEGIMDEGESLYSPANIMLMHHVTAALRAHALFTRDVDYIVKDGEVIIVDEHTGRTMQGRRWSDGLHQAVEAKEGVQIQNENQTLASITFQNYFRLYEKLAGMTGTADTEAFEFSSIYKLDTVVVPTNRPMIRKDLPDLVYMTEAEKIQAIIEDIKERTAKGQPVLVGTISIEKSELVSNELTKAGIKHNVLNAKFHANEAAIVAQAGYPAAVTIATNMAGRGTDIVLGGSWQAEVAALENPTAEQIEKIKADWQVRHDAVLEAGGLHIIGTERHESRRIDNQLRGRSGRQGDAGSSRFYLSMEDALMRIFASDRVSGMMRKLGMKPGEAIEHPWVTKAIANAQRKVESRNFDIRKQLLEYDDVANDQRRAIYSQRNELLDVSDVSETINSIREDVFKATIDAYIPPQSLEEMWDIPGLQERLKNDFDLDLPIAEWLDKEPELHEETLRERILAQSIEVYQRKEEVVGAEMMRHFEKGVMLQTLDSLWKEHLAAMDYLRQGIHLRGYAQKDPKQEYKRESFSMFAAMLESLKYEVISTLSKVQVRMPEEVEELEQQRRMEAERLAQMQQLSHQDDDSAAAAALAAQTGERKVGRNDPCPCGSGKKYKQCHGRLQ

SMILES | Percent Effect [1] [%] | Percent Effect [2] [%] | Percent Effect [3] [%] | Percent Effect [4] [%] | Percent Effect (Trypanosoma cruzi) [%] | Percent Effect [5] [%] | Percent Effect [6] [%] | Percent Effect (Homo sapiens) [%] | Percent Effect [7] [%] | Percent Effect [8] [%] | Percent Effect [9] [%]
Cn1ncc2c1NC(=O)CC2c1ccc(Cl)cc1Cl (stereo not given) | -0.731 | 2.63 | 4.33 | 1.29 | -8.67 | -1.18 | 11.8 | 18 | 0 | 2.6 | -4.32
COC(=O)C(c1cc(F)ccc1F)N(C)C(=O)c1ccnc(C)n1 (stereo not given) | -4.44 | -46.8 | 8.88 | 3.63 | -2.77 | 0.645 | 1.72 | 18.2 | 7.29 | 15.2 | -3.25
CCC(CC)c1cc(CNC(=O)N2CCCC(N(C)C)C2)on1 (stereo not given) | -3.85 | 8.11 | -7.08 | 17.6 | 6.55 | 0.248 | 12.8 | 7.88 | 6.45 | 13.6 | -6.35
O=C(c1ccoc1)N1CC[C@H]2OCC[C@@]2(COc2ncccc2F)C1 | -6.18 | 18.9 | -5.57 | 25.4 | 3.23 | 2.73 | 6.78 | -2.11 | 4.3 | 21 | -7.11
COCCN1C[C@@H](C)[C@@]2(COCCN(C(=O)Cc3ccccc3)C2)C1 | -2.42 | 10.7 | 4.69 | 6.89 | 1.54 | -54.7 | 5.13 | -15.6 | 5.21 | 12.5 | -7.47
